# Source: PubChem (National Center for Advancing Translational Sciences (NCATS))
# G9a inh – inhibitors of human histone lysine methyltransferase G9a | AID 504332 | G9a H3K9 monomethylation, AlphaScreen, 2 h | 8.8% of 350,000 active | Potency, µM (titrated, usually from 102 µM), hits mostly inhibitors; further: nearly all actives have a fitted effect of over 75% in size
# Target sequence (Q96KQ7 913-1193 limits assumed): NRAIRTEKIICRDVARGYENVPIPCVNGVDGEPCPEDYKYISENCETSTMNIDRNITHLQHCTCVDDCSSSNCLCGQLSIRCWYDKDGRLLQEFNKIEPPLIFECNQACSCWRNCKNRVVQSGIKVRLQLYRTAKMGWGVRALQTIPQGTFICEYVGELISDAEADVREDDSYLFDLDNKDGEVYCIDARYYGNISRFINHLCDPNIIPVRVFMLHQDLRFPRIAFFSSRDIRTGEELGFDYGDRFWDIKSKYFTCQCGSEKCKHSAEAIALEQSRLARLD
#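 Compounds were preincubated with 20 nM G9a for 15 min, after which biotinylated H3K9 peptide (500 nM) and SAM (20 uM) started a 2 h room-temperature reaction. Monomethylated product was quantified by antibody-based AlphaScreen chemiluminescence.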
# HP1b chromo inh – blocks HP1-beta chromodomain binding to methylated histone tails | Potency, µM (doses to about 114 µM), actives largely listed as inhibitors | 0.56% of 390,000 active | AlphaScreen HP1-beta / biotin-H3K9me3 peptide binding | P83916; further: nearly all actives have a fitted effect of over 70% in size
# Target sequence (P83916 whole entry, looked up): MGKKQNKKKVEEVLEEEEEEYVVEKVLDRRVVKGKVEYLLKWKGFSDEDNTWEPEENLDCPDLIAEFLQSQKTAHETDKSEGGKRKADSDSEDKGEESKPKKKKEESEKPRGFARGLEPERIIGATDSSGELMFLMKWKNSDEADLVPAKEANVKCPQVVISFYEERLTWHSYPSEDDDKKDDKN
#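 Compound inhibition of the preformed complex between 50 nM HP1-beta and 50 nM biotinylated H3K9me3 peptide was read by AlphaScreen. Buffer was PBS pH 7.4 with 0.01% Tween-20. Incubations ran 30 min at room temperature, with 10 ug/mL donor/acceptor beads.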
# GLS inh – glutaminase GLS (human) inhibition; GLS enzymatic activity, qHTS titration; Potency, µM (titrated, usually from 45.5 µM), most hits filed as inhibitors; AID 624170; 0.21% of 410,000 active; O94925
#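 Enzyme dispensed in phosphate buffer (45 mM, pH 8.2, 0.02% Tween-20), compounds pinned in, then 1 mM L-glutamine solution and the glutamate oxidase–HRP–Amplex Red mix added; fluorescence read immediately and again after 30 min at room temperature.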
# BAZ2B inh – BAZ2B (human) inhibition; AlphaScreen BAZ2B-H3K14Ac peptide displacement; 4.4% of 360,000 active; AID 504333; Q9UIF8; Potency, µM (highest dose often 114 µM), most hits filed as inhibitors; further: nearly all actives have a fitted effect of over 60% in size
#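 AlphaScreen displacement: compounds (up to 110uM) incubated 30 min at room temperature with a preformed 50 nM BAZ2B/50 nM biotinylated H3K14Ac peptide complex in PBS pH 7.4 with Tween-20. Donor and acceptor beads at 10 ug/mL final added, 20 min light-protected before reading.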
# JMJD2A Tudor inh – inhibitors of human JMJD2A Tudor domain | O75164 | AlphaScreen JMJD2A-Tudor / H3K4me3 peptide binding | Potency, µM (top dose mostly 114 µM), hits mostly inhibitors | 4.4% of 390,000 active | AID 504339; further: nearly all actives have a fitted effect of over 50% in size
# Hits are given with their value; – = inactive; ? = inconclusive; · = no result given; [ ] = remark or other dose. An excerpt weighted towards active compounds, which were near 10% of everything screened. The call rests on the fitted dose curve; in most records, active means well fitted curve in the direction sought with a large enough effect; inconclusive means small, poorly fitted or top-dose-only effect, or another doubt; inactive means no such curve, though single readings can be large; an effect the other way counts as inactive or inconclusive.
SMILES,G9a inh,HP1b chromo inh,GLS inh,BAZ2B inh,JMJD2A Tudor inh
Cc1ccc2ccccc2c1NC(=O)CNCc1ccccc1,·,·,–,·,·
CC(=O)Oc1ccc(C(=O)[C@H]2[C@H]3C(=O)N(c4ccc(C)cc4C)C(=O)[C@H]3[C@@H]3C=CC=NN32)cc1,3.55µM,–,–,–,?
CCOC(=O)C1Cc2cc3c(cc2C1=O)CC(C(=O)OCC)C3=O (stereo not given),35µM,·,·,–,·
CC(C)C(=O)Nc1nnc2n1CCS2,?,–,–,–,32µM
O=C(Nc1ccc(NC(=O)C2CC2)nc1)c1ccccn1,32µM,–,–,?,45µM
Fc1ccccc1-c1n[nH]c(=S)n1/N=C/c1c[nH]c2ccccc12,0.708µM,–,?,?,35.5µM
O=C(COc1ccccc1F)c1ccc(O)cc1O,–,–,–,–,–
Cc1nc(NC(=O)C23CC4CC(CC(C4)C2)C3)sc1Cc1ccc2c(c1)OCO2,35µM,–,–,–,?
Cc1ccccc1-c1ocnc1C(=O)Nc1ccccc1NC(=O)c1ccccn1,–,–,–,–,–
Cc1ccc(NC(=O)CCCCCC2NC(=O)NC2C)cc1 (stereo not given),?,1.12µM,–,0.794µM,0.355µM
CCOc1cc(/C=C2\N=C(SC)SC2=O)cc([N+](=O)[O-])c1OC(C)=O,14µM,45µM,?,18µM,–[11.4 µM]
O=C(NNC(=O)c1ccncc1)c1ccccc1,–,–,–,–,–
COc1cccc(-c2cc3nc(NCCCN(C)C)n(C)c(=O)c3s2)c1,·,·,–,·,·
CN(CCCN1CCOCC1)C(=O)c1cc(COc2ccc(F)cc2F)on1,·,–,–,–,–
Cc1cccc(C(=O)NNS(=O)(=O)c2ccc(F)cc2)c1,·,–,–,–,–
COc1ccc(NC(=O)NNC(=O)C(O)(c2ccccc2)c2ccccc2)cc1,–,–,–,–,–
COC(=O)/C=C1/C(=O)N/C(=N\c2nc(C)cc(C)n2)N1c1ccc(OC)cc1,?,–,–,?,25µM
Oc1ccccc1C=NN=C1c2ccccc2-c2ccccc21,·,45µM,–,·,16µM
Cc1nc2c(nnn2Cc2ccccc2)c(=O)[nH]1,?,?,?,·,8.9µM
CSC1=NC(C(Cl)(Cl)Cl)N=C(c2ccc(C)cc2)N1 (stereo not given),14µM,–,–,–,–
Cc1cc(OC(=O)c2ccc(F)cc2)c([N+](=O)[O-])c(=O)[nH]1,?,–,–,–,–
O=C(CN1CCC(Cc2ccccc2)CC1)N1CCc2ccccc2C1,22.4µM,?,–,50.1µM,?
CN(C(=O)Cn1nnc(-c2cccnc2)n1)C1CCCCC1,–[12.7 µM],–,–,–,–
C#CCOCCOCCOCCNc1nc(N2CCN(C(=O)[C@H](CCC(=O)O)n3cc(C(N)CC(C)C)nn3)CC2)nc(N2CCN(C(=O)[C@H](Cc3ccc(O)cc3)n3cc(C(N)[C@H](C)CC)nn3)CC2)n1 (stereo not given in full),–,·,·,31.6µM,·
COc1ccc(CNC(=O)CN2CCN(c3cccc(C)c3C)CC2)cc1,–,–,–,–,–
SMILES,G9a inh,HP1b chromo inh,GLS inh,BAZ2B inh,JMJD2A Tudor inh
CC(=O)Nc1ccc(-n2cc(-c3ccccc3)[nH]c2=S)cc1,1.4µM,?,–,?,0.89µM
COc1ccc(OCC(=O)Nc2c(C(=O)N3CCN(c4ccccc4)CC3)oc3ccccc23)cc1,–,–,–,–,–
O=C1Cc2ccccc2C(c2ccc(Br)cc2)N1 (stereo not given),–,–,–,–,–
Cc1c(C)n(C)c2ccc(C(=O)NCCCN3CCN(c4ccc(F)cc4)CC3)cc12,40µM,?,–,35µM,56µM
COCCn1nnnc1C(c1ccc(Cl)cc1)N1CCSCC1 (stereo not given),50.1µM,–,–,?,–
Cc1ccc(-n2c(CCc3nc4ccccc4[nH]3)n[nH]c2=S)cc1,?,–,–,–,7.9µM
Cc1nc(-c2cccc(NC(=O)C(C)Oc3ccccc3)c2)cs1 (stereo not given),–,–,–,–,–
COC(=O)c1ccc(N2C(=O)CC(SCCN)C2=O)cc1 (stereo not given),14.1µM,–,–,–,?
O=C(O)CCS(=O)(=O)c1cccc2cccnc12,?,–,–,–,–
O=C(Cc1ccc(NC(=O)C2CCCN(C(=O)C3CC3)C2)cc1)Nc1cccc(C(=O)N2CCCCC2)c1 (stereo not given),·,–,–,·,–
O=C(CSC1=NNC(c2ccccn2)S1)Nc1cccc(Cl)c1 (stereo not given),·,–,–,7.1µM,22µM
CCc1ccc(C2NC(c3ccc(CC)cc3)C([N+](=O)[O-])C(C)(C)C2[N+](=O)[O-])cc1 (stereo not given),–,–,–,–,–
Cc1c(-c2n[nH]c(=S)n2-c2ccc(C(F)(F)F)cc2)nnn1-c1ccccc1,10µM,–,–,–,?
O=[N+]([O-])c1ccccc1N/N=C1\CC2CC=CC12 (stereo not given),11.2µM,17.8µM,–,12.6µM,39.8µM
Cc1nc(C(=O)O)nn1-c1cc(Cl)ccc1Cl,45µM,–,–,?,–
Cn1c2ccccc2c(=O)c2cc(C#Cc3ccc(N)cc3)ccc21,?,–,–,–,–
CCNC(=O)CC1SC(=Nc2cccc3ccccc23)N(C)C1=O (stereo not given),50µM,–,–,–,–
C/C(=N\NC(=O)c1ccncc1)c1cccnc1,?,–,–,?,–
CCc1nnc(NC(=O)CSc2sc3c(O)cc(=O)[nH]c3c2C#N)s1,10µM,40µM,?,20µM,20µM
CCCn1c(CN2CCCCC2CC)nc2c1c(=O)n(C)c(=O)n2C (stereo not given),–,–,–,–,–
CCN(C(=O)COC(=O)c1ccc(OC)c(S(=O)(=O)N(C)Cc2ccccc2)c1)C1CCS(=O)(=O)C1 (stereo not given),?,–,–,–,–
CCc1[nH]c(C)c(C(C)=O)c1C,–,–,–,–,–
O=C1NCC(O)=C1C=NCCO,–,–,–,–,–
Cc1cccc2c1NC(=O)C2=Nc1ccc(Cl)cc1,–,–,–,–,–
OCC1OC(Oc2cccc3ccccc23)C(O)C(O)C1O (stereo not given),–,–,–,–,–
CC1CCCCC1NC(=O)c1ccc(CSc2nc3ccncc3[nH]2)cc1 (stereo not given),?,–,–,–,–
CN(C)c1oc(-c2ccccc2Cl)nc1P(=O)(c1ccccc1)c1ccccc1,?,–,–,?,56µM
CC[n+]1c(-c2ccccc2)csc1Nc1c(C)n(C)n(-c2ccccc2)c1=O,?,–,–,?,–
